Methyltransferases – Primary Screen for Target Class Profiling of Small Molecule Inhibitors of Methyltransferases. 25,000 compounds, 3.9% hits. calls only at 40 µM. AID 1745853, 2022. purified enzyme, MTase-Glo SAH luminescence; hits give low values; call rule not given here
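Each enzyme was assayed with SAM and its substrate. SAH formation detected by MTase-Glo luminescence; single-point 40 uM screen[…].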
Large screens that a line does not name were inactive; ! = not active in a repeat. The entries come from a sample that favours hits as a whole.

N#Cc1c(O)c2c(-c3ccc(-c4ccccc4O)cc3)csc2[nH]c1=O	Methyltransferases active!
Cc1c(-c2ccc3c(c2)OCO3)oc2ccc(C(O)C(C)O)cc12 (stereo not drawn)	none
CC[C@H]1CN(c2nc(N)c(C(N)=O)nc2Cl)CCN1C1CCN(Cc2ccc(Cl)cc2)CC1	Methyltransferases active
CC1(C)CC[C@]2(C(=O)O)CC[C@]3(C)C(=CCC4[C@@]5(C)C[C@@H](O)[C@H](O)[C@@](C)(CO)C5CC[C@]43C)C2C1 (stereo partly drawn)	none
C=CCS(=O)(=O)N1CCC2(CCCN(CCCc3ccccc3)C2=O)C1 (stereo not drawn)	none
CCCCN1C(=O)c2cc(C(=O)N3CCN(c4cccc(OC)c4)CC3)nn2CC1(C)C(=O)NC1CCCC1 (stereo not drawn)	none
CN1C(=O)c2cc(C(=O)N3CCN(c4ccccc4F)CC3)nn2CC1(C)C(=O)NC1CCCC1 (stereo not drawn)	none
CC12CCC3c4ccc(O)cc4CCC3C1CCC2OC1OC(C(=O)O)C(O)C(O)C1O (stereo not drawn)	none
COc1cccc(CNC(=O)Cn2nc3n(CCc4ccccc4)c(=O)c4ccccc4n3c2=O)c1	none
Cc1ccc(Cn2c(=O)c3ccccc3n3c(=O)n(CC(=O)Nc4ccc(F)cc4)nc23)cc1	none
COc1ccc(-c2nn(-c3ccccc3C)cc2CN2CCCN(C)CC2)cc1F	none
COc1cc(O)cc(/C=C/c2cccc(O)c2)c1	none
Cn1c(=O)c(F)c(Nc2ccc(I)cc2F)c2c(=O)n(CC(O)CO)cnc21 (stereo not drawn)	none
CC1(C(=O)N2CCOCC2)CN(Cc2ccccc2)Cc2ccc(Nc3ccccc3)nc21 (stereo not drawn)	none
CCOc1cccc(C2c3cccn3-c3sc4c(c3CN2C(=O)Nc2ccccc2OC)CCCC4)c1 (stereo not drawn)	none
CCCn1c(=O)c2cc(Cl)ccc2n2c(=O)n(CC(=O)c3ccc(OCC)cc3)nc12	none
COC(=O)[C@H](Cc1cccc(C(=N)N)c1)[C@@H](C)NC(=O)c1ccc(-c2cc[n+]([O-])cc2)cc1	Methyltransferases active
O=C(c1ccc(C2CCCNC2)cc1)N1CCCN(c2ccc(F)cc2)CC1 (stereo not drawn)	none
Cc1cccc2nc(CNC(=O)c3cccc(C4CCNC4)c3)cn12 (stereo not drawn)	none
CNc1nccc(-c2cccnc2Oc2cc(C(=O)Nc3cccc(C(F)(F)F)c3)ccc2C)n1	none
C=C1C(=O)OC2C1CCC1(C)C(O)CC=C(C)C21 (stereo not drawn)	Methyltransferases active
Cc1ccc(-c2cccc(CN3CCCC(c4nc5ccc(C)cc5c(=O)[nH]4)C3)c2)c(C)c1 (stereo not drawn)	none
COc1cc2nc(N3CCCN(C)CC3)nc(NC3CCN(Cc4ccccc4)CC3)c2cc1OC	Methyltransferases active
O=C(NCc1ccncc1)C(=O)NCC(c1cccnc1)N1CCN(c2ccccc2)CC1 (stereo not drawn)	none
CCc1ccc(C(=O)NC(Cc2c[nH]c3ccccc23)C(=O)OCC(=O)c2ccc(C)cc2)cc1 (stereo not drawn)	none
C=C1CC[C@H]2C(=C)CC[C@H]3C(=C)C(=O)O[C@@H]3[C@@H]12	none
COC(=O)C1(C)CCC2(C(=O)O)CCC3(C)C(=CCC4C5(C)CC(O)C(OC6OCC(O)C(O)C6O)C(C)(CO)C5CCC43C)C2C1 (stereo not drawn)	none
CNCc1ccc(-c2[nH]c3cc(F)cc4c3c2CCNC4=O)cc1	Methyltransferases active!
CCOC(=O)c1ccc(Nc2nc3c(S(=O)(=O)c4ccc(C)cc4)nnn3c3ccccc23)cc1	none
Cn1c(=O)c2ccc(C(=O)NC3CCCCC3)cc2n2c(SCc3cccc(F)c3)nnc12	none
CC1(C)CC[C@]2(C(=O)O)CC[C@]3(C)C(=CCC4[C@@]5(C)C[C@@H](O)[C@H](O)[C@@](C)(CO)C5[C@H](O)C[C@]43C)[C@@H]2C1 (stereo partly drawn)	none
O=C(CCc1nnc2n(CCc3ccccc3)c(=O)c3ccccc3n12)NCc1ccc(Cl)cc1	none
O=C(C1CC2(CCNCC2)CN1)N1CCC(c2nc3ccccc3[nH]2)CC1 (stereo not drawn)	none
O=C(N[C@@H]1CCOC[C@H]1Oc1cccc(F)c1)c1cnc2ccccn2c1=O	none
CC(=O)N1CCC(C(=O)N2CCCC(c3nc4ncccc4[nH]3)C2)CC1 (stereo not drawn)	none
CC1(CO)CC(O)[C@]2(C(=O)O)CCC34CC3(C=CC3[C@]5(C)C(CC[C@]34C)C(C)(CO)[C@@H](O)[C@H](O)[C@@H]5O)C2C1 (stereo partly drawn)	Methyltransferases active
CCCCOc1ccc(C(=O)Nc2ccc(F)cc2F)cc1	none
Cc1ccc(C(=O)Nc2ccc3c(c2)C(=O)N(C)C2=NCCN23)cc1	none
CC1CCC2(C(=O)OC3OC(CO)C(O)C(O)C3O)CCC3(C)C(=CCC4C5(C)CCC(O)C(C)(CO)C5CCC43C)C2C1(C)O (stereo not drawn)	none
C=C1CCC2(C(=O)OC3OC(CO)C(O)C(O)C3O)CCC3(C)C(=CCC4C5(C)CCC(OC6OC(CO)C(OC7OC(C)C(O)C(O)C7O)C(OC7OCC(O)C(O)C7O)C6O)C(C)(C)C5CCC43C)C2C1 (stereo not drawn)	none
Cn1c(=O)n(C)c2cc(S(=O)(=O)N3CCc4ccccc4C3)ccc21	none
C=C(C(=O)O)[C@@H]1CC[C@H](C)[C@@H]2CC(=O)C(C)=C2C1	Methyltransferases active
CC(=O)O[C@H]1CC2C(COC(=O)CC(C)C)=CO[C@@H](OC(=O)CC(C)C)C2[C@]12CO2 (stereo partly drawn)	none
CCOc1cccc(C2c3cccn3-c3sc4c(c3CN2C(=O)NC2CCCC2)CCCC4)c1 (stereo not drawn)	none
Cc1ccc(C(=O)N2CC[C@@](C)(O)[C@@H](Cc3ccccc3)C2)cc1C	none
COc1ccccc1CNC(=O)C1(C)Cn2c(cc3ccccc32)C(=O)N1Cc1cccc(Cl)c1 (stereo not drawn)	none
CCOC(=O)c1cccc(NS(=O)(=O)c2ccc3c(c2)NC(=O)C(C)C(=O)N3)c1 (stereo not drawn)	none
C=CCn1c(=O)c2cnc(Nc3ccc(N4CCN(C)CC4)cc3)nc2n1-c1cccc(C(C)(C)O)n1	Methyltransferases active
C=CC(=O)N1CCC[C@@H](n2nc(-c3cccc(C(=O)Nc4ccc(C(C)C)c(C)c4)c3)c3c(N)ncnc32)C1	none
Cn1c2c(c3ccccc31)C(C(=O)NCc1ccccc1)N(CCc1ccc(Cl)cc1)C(=O)CS2 (stereo not drawn)	none
O=C(CCc1nnc2n(Cc3ccc(F)cc3)c(=O)c3ccccc3n12)N1CCC(N2CCCCC2)CC1	Methyltransferases active
CC(=O)Nc1c2n(c3ccc(F)cc13)CC(C)(C(=O)NC1CCCC1)N(Cc1cccs1)C2=O (stereo not drawn)	none
Cc1coc2c1C(=O)C(=O)c1c-2ccc2c1CCCC2(C)C	Methyltransferases active
Cc1ccc(Cn2c(=O)c3ccccc3n3c(CCC(=O)N4CCN(c5cccc(C)c5C)CC4)nnc23)cc1	none

Bioassay records from PubChem BioAssay.
